Data: the supplement of paper PMC10849652
About 8,800 targets were measured; listed, in parts, are those with a hit and a random draw of the rest. About 0.5% of all pairs of compound and target were hits.

Columns and labels:
Assay in all cases: log2 fold change, soluble protein after heating vs DMSO (PISA); higher = thermal stabilisation; K562 lysate, 10 uM; active = over 0.2 and 3.5 SD of the protein, either way, in both replicates (recomputed)
[1] = compound: CN1CC[C@H](c2c(O)cc(O)c3c(=O)cc(-c4ccccc4Cl)oc23)[C@H](O)C1 [alvocidib]
Procedure, shortened: (§1)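 A 30 min treatment with 10 μM compound was applied to crude K562 extract at 1 mg/mL protein in PBS pH 7.4 with 1 mM MgCl2. Heating for 3 min spanned 48°C-58°C, after which aliquots were pooled, adjusted to 0.5% NP-40 at 4°C and spun at 21,000xg for 90 min. TMTpro 16plex LC-MS/MS of the supernatant, with channel sums equalised, gave values recorded as log-two fold change in thermal stability against solvent controls, from duplicates.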

[2] = compound: CN1CCc2c(c3ccccc3n2Cc2ccc(C(=O)NO)cc2)C1 [Tubastatin A]
Procedure, shortened: as §1

[3] = compound: CNC(=O)C1=CC=CC=C1NC2=NC(=NC=C2Cl)NC3=C(C=C(C=C3)N4CCOCC4)OC
Procedure, shortened: as §1

[4] = compound: CNC(=O)c1ccc(Nc2ncc(C(F)(F)F)c(NCc3nccnc3N(C)S(C)(=O)=O)n2)cc1 [defactinib]
Procedure, shortened: as §1

[5] = compound: CNc1nc(-c2ccc3c(N)n[nH]c3c2)cc(N2C[C@@H](C(=O)NC3CCCCC3)CC[C@H]2C)n1
Procedure, shortened: as §1

[6] = compound: COC(=O)N[C@@H](C)CNc1nccc(-c2cn(C(C)C)nc2-c2cc(Cl)cc(NS(C)(=O)=O)c2F)n1 [encorafenib]
Procedure, shortened: as §1

[7] = compound: COC(=O)[C@H](CCSC)NC(=O)C1=C(C=C(C=C1)NC[C@H](CS)N)C2=CC=CC=C2
Procedure, shortened: as §1

[8] = compound: COc1cc(Nc2ncc3c(n2)-c2ccc(Cl)cc2C(c2c(F)cccc2OC)=NC3)ccc1C(=O)O [alisertib]
Procedure, shortened: as §1

[9] = compound: COc1cc2nc(-c3cc(F)ccc3O)nc(N[C@@H]3CNC[C@H]3C(C)(C)O)c2cc1OC
Procedure, shortened: as §1

[10] = compound: COc1cc2ncnc(Nc3ccc(F)c(Cl)c3)c2cc1OCCCN1CCOCC1 [gefitinib]
Procedure, shortened: as §1

Measured: log2 fold change

ARHGEF1 (UniProt M0QZR4)
inactive: [1] 0.011 | [2] -0.085 | [3] 0.016 | [4] -0.005 | [5] -0.016 | [6] 0.022 | [7] 0.063 | [8] 0.001 | [9] -0.01 | [10] -0.014

ACADS (UniProt P16219)
inactive: [1] -0.011 | [2] -0.003 | [3] 0.019 | [4] -0.011 | [5] 0.014 | [6] -0.034 | [7] 0.071 | [8] -0.003 | [9] -0.037 | [10] -0.023

ACSL4 (UniProt O60488)
inactive: [1] 0.023 | [2] -0.06 | [3] 0.047 | [4] 0.054 | [5] -0.034 | [6] 0.003 | [7] 0.073 | [8] -0.017 | [9] 0.019 | [10] 0.014

ACLY (UniProt P53396)
inactive: [1] 0.022 | [2] 0.078 | [3] -0.006 | [4] -0.036 | [5] 0.01 | [6] -0.043 | [7] 0.133 | [8] 0.016 | [9] 0.003 | [10] 0.004

ANKRD52 (UniProt Q8NB46)
UniProt Q8NB46, sequence (Q8NB46 whole entry, looked up): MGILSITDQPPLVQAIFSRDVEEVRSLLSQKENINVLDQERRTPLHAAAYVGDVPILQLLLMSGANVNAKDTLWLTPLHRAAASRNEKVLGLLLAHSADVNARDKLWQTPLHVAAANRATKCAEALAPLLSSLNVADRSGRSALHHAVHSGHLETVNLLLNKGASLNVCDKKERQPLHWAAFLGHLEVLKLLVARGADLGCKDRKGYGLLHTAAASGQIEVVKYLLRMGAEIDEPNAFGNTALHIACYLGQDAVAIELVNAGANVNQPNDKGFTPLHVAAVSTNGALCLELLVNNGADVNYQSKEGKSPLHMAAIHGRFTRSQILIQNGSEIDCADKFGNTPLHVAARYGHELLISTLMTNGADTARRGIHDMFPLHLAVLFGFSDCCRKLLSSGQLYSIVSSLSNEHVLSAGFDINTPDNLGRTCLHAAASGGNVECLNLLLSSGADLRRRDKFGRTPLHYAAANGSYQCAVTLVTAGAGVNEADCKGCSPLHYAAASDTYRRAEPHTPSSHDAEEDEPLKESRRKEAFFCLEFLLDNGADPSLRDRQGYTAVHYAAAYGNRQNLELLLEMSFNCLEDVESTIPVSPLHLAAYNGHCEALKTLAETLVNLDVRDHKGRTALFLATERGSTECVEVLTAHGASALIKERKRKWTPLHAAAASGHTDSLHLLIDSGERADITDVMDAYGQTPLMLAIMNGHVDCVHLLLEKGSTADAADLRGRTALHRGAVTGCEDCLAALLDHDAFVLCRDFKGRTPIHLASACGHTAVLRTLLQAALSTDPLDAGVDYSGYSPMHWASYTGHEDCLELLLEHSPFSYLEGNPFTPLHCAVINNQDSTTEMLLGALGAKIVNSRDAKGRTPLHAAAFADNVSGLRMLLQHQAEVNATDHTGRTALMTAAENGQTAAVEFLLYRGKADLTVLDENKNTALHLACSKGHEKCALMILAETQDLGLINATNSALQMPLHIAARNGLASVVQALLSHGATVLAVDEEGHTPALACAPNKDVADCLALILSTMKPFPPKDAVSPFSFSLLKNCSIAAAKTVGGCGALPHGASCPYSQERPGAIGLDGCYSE
inactive: [1] -0.002 | [2] -0.132 | [3] -0.003 | [4] 0.076 | [5] 0.014 | [6] 0.047 | [7] 0.11 | [8] 0.005 | [9] 0 | [10] 0.039

ABHD16A (UniProt O95870)
UniProt O95870, sequence (O95870 whole entry, looked up): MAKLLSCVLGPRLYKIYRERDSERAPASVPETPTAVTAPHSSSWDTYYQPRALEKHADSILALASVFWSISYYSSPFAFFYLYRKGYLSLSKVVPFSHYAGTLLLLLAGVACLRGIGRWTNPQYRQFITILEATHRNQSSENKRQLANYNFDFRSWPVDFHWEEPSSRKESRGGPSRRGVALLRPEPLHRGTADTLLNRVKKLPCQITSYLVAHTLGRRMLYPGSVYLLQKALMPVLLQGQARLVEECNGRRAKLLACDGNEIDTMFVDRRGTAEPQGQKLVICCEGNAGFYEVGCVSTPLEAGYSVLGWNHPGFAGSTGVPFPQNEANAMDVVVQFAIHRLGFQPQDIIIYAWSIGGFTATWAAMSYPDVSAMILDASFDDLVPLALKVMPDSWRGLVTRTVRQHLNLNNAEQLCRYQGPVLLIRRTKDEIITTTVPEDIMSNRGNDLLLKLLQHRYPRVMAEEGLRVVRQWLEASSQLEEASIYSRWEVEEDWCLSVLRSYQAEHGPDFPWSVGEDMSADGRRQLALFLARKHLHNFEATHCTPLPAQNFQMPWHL
inactive: [1] 0.036 | [2] 0.066 | [3] -0.077 | [4] 0.009 | [5] 0.054 | [6] -0.074 | [8] -0.029 | [9] -0.004 | [10] -0.021
active: [7] 0.245

ACTG1 (UniProt I3L4N8)
inactive: [1] 0.089 | [2] 0.119 | [3] 0.046 | [4] -0.142 | [5] -0.005 | [6] 0.209 | [7] 0 | [8] -0.198 | [9] -0.003 | [10] -0.115

AIMP1 isoform 2 (UniProt Q12904)
inactive: [1] 0.056 | [2] -0.118 | [3] 0.01 | [4] 0.018 | [5] 0.028 | [6] -0.005 | [7] 0.11 | [8] 0.004 | [9] -0.009 | [10] -0.029

ACAT1 (UniProt P24752)
inactive: [1] 0.018 | [2] -0.136 | [3] 0.001 | [4] -0.027 | [5] 0.05 | [6] -0.033 | [7] 0.04 | [8] 0 | [9] -0.006 | [10] -0.06

ARGLU1 (UniProt Q9NWB6)
inactive: [1] -0.119 | [2] 0.018 | [3] -0.056 | [4] -0.049 | [5] 0.01 | [6] 0.012 | [7] -0.039 | [8] -0.006 | [9] 0.012 | [10] 0.006

ABHD17B (UniProt Q5VST6)
UniProt Q5VST6, sequence (Q5VST6 whole entry, looked up): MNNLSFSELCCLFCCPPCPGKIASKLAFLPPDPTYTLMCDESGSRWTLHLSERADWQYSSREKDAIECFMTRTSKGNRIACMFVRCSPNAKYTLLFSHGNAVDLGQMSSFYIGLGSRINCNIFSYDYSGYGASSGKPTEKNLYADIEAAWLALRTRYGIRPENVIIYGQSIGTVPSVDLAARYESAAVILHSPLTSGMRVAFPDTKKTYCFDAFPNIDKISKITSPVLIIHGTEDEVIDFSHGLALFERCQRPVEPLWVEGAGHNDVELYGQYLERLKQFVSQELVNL
active: [7] -0.642
inactive: [1] 0 | [2] -0.016 | [3] -0.003 | [4] 0.064 | [5] -0.099 | [6] 0.059 | [8] 0.06 | [9] -0.011 | [10] 0.043

AKT1 (UniProt P31749)
UniProt P31749, sequence (P31749 whole entry, looked up): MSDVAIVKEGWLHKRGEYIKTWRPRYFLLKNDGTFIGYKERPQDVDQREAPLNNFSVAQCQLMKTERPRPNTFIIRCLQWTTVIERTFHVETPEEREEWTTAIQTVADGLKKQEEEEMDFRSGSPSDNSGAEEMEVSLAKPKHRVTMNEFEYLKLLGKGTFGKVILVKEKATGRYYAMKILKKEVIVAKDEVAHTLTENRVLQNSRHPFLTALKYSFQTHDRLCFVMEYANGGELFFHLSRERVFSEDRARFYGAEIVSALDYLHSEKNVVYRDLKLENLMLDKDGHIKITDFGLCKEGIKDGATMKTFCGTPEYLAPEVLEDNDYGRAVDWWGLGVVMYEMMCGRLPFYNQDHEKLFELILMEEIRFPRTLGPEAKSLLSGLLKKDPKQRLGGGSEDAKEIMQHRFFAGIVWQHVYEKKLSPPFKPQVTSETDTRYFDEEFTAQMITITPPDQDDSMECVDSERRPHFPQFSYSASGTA
inactive: [1] -0.002 | [2] -0.018 | [3] 0.036 | [4] 0.038 | [5] -0.05 | [6] 0.084 | [7] 0.093 | [8] 0.019 | [9] 0.003 | [10] -0.05

ALKBH4 (UniProt Q9NXW9)
inactive: [1] 0.029 | [2] -0.093 | [3] -0.003 | [4] 0.166 | [5] 0.026 | [6] 0.053 | [7] -0.02 | [8] 0.019 | [9] -0.03 | [10] 0.044

ABCD3 (UniProt P28288)
active: [7] 0.444
inactive: [1] -0.064 | [2] 0.1 | [3] -0.114 | [4] -0.019 | [5] -0.048 | [6] 0.028 | [8] 0.044 | [9] -0.013 | [10] 0.145

ANKRD27 (UniProt Q96NW4)
inactive: [1] -0.056 | [2] -0.118 | [3] 0.046 | [4] 0.035 | [5] 0.003 | [6] -0.007 | [7] 0.103 | [8] -0.053 | [9] -0.087 | [10] 0.03

ABHD17A isoform 2 (UniProt Q96GS6)
inactive: [1] -0.025 | [2] 0.023 | [3] -0.025 | [4] -0.009 | [5] 0.01 | [6] -0.009 | [7] -0.222 | [8] -0.12 | [9] 0.04 | [10] 0.044

AIP (UniProt O00170)
UniProt O00170, sequence (O00170 whole entry, looked up): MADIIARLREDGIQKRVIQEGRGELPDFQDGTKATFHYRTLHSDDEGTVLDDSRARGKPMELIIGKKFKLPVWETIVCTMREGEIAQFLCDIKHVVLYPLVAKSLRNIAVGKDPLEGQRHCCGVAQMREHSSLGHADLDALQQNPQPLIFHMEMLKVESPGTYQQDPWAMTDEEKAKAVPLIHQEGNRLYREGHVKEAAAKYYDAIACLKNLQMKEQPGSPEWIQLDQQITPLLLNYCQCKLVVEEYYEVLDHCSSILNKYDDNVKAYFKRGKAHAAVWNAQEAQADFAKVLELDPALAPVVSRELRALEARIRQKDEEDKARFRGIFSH
inactive: [1] 0.164 | [2] 0.003 | [3] 0.037 | [4] 0.004 | [5] 0.015 | [6] -0.008 | [7] 0.043 | [8] -0.039 | [9] -0.002 | [10] -0.032

ARFGAP1 (UniProt Q8N6T3)
inactive: [1] -0.001 | [2] -0.008 | [3] 0.105 | [4] 0.115 | [5] 0.025 | [6] 0.355 | [7] -0.054 | [8] 0.245 | [9] 0.097 | [10] 0.209

AK4 (UniProt P27144)
UniProt P27144, sequence (P27144 whole entry, looked up): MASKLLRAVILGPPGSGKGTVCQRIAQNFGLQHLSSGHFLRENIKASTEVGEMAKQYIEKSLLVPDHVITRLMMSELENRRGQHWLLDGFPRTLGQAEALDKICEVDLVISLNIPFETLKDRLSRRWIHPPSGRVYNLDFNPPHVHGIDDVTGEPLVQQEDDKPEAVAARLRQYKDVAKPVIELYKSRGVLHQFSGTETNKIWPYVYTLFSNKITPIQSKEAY
inactive: [1] 0.025 | [2] 0.036 | [3] -0.008 | [4] 0.003 | [5] 0.009 | [6] 0.006 | [7] -0.07 | [8] 0.026 | [9] -0.034 | [10] -0.043

ARL8A (UniProt Q96BM9)
UniProt Q96BM9, sequence (Q96BM9 whole entry, looked up): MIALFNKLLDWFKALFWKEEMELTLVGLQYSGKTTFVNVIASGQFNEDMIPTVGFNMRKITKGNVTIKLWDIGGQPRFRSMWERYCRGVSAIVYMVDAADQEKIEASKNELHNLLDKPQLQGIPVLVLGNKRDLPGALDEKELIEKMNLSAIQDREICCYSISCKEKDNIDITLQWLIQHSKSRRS
inactive: [1] 0.082 | [2] 0.043 | [3] 0.06 | [4] 0.019 | [5] 0.204 | [6] -0.048 | [7] -0.03 | [8] -0.186 | [9] 0.027 | [10] 0.013

ANP32A (UniProt P39687)
UniProt P39687, sequence (P39687 whole entry, looked up): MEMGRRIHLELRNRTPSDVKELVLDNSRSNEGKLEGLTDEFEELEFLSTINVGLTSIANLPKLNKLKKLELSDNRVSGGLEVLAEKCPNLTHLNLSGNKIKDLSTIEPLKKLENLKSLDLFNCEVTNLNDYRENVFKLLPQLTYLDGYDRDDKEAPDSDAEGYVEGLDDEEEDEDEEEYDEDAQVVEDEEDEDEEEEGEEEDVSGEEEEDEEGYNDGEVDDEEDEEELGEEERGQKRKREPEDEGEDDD
inactive: [1] -0.039 | [2] 0.027 | [3] -0.006 | [4] 0.016 | [5] -0.056 | [6] -0.024 | [7] -0.048 | [8] 0.018 | [9] -0.014 | [10] -0.007

ABCF2 isoform 2 (UniProt Q9UG63)
UniProt Q9UG63, sequence (Q9UG63 whole entry, looked up): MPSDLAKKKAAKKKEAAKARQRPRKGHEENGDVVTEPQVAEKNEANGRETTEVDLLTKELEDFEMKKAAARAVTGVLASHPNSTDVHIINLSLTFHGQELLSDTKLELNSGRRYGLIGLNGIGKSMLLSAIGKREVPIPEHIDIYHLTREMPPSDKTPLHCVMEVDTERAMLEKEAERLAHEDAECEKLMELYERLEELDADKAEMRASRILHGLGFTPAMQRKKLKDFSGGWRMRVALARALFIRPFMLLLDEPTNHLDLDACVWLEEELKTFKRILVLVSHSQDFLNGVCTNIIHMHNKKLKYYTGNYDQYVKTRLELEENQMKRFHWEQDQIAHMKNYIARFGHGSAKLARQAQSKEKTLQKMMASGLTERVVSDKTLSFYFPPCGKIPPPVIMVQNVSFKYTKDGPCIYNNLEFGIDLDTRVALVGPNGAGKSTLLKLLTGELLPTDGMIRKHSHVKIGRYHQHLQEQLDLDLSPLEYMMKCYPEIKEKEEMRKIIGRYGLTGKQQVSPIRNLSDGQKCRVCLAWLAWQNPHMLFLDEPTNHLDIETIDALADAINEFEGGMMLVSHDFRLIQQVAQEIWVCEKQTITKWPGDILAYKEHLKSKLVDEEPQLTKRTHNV
inactive: [1] 0.004 | [2] -0.169 | [3] -0.001 | [4] -0.039 | [5] 0.005 | [6] -0.005 | [7] 0.08 | [8] 0.014 | [9] 0.025 | [10] -0.02

ABL2 (UniProt P42684)
inactive: [1] 0.007 | [2] -0.04 | [3] 0.082 | [4] 0.066 | [5] -0.108 | [6] 0.092 | [7] -0.068 | [8] -0.123 | [9] -0.009 | [10] -0.176

ADD1 isoform 3 (UniProt P35611)
inactive: [1] 0.016 | [2] 0.007 | [3] -0.013 | [4] 0.015 | [5] 0.031 | [6] 0.004 | [7] -0.034 | [8] 0.03 | [9] 0.006 | [10] -0.01

ACSL1 (UniProt P33121)
inactive: [1] 0.02 | [2] -0.169 | [3] 0.001 | [4] 0.096 | [5] -0.062 | [6] 0.007 | [7] -0.052 | [8] 0.057 | [9] -0.08 | [10] -0.036

ARAF (UniProt P10398)
UniProt P10398, sequence (P10398 whole entry, looked up): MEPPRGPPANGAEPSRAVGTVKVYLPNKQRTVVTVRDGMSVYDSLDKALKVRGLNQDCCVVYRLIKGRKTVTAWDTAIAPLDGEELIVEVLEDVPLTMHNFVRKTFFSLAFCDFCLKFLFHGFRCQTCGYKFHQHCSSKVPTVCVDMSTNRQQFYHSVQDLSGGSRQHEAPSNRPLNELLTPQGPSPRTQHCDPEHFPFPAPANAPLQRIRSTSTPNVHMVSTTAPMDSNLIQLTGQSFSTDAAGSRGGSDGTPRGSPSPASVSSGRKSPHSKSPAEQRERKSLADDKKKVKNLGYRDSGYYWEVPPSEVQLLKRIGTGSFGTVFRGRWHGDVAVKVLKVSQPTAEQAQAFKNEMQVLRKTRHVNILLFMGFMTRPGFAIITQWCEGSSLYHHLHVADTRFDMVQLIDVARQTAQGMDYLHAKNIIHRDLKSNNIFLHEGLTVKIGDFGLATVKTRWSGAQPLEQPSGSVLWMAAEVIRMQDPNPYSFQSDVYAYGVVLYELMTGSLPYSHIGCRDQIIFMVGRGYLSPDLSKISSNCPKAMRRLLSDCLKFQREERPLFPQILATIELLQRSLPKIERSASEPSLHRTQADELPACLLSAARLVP
inactive: [1] 0.036 | [2] -0.08 | [3] 0.019 | [4] -0.039 | [5] -0.105 | [7] 0.093 | [8] -0.048 | [9] 0.007 | [10] 0.019
active: [6] 0.307

AFF4 (UniProt Q9UHB7)
inactive: [1] -0.235 | [2] -0.086 | [3] -0.046 | [4] 0.077 | [5] 0.018 | [6] 0.011 | [7] -0.027 | [8] -0.022 | [9] 0.015 | [10] 0.013

AKR1C3 (UniProt P42330)
UniProt P42330, sequence (P42330 whole entry, looked up): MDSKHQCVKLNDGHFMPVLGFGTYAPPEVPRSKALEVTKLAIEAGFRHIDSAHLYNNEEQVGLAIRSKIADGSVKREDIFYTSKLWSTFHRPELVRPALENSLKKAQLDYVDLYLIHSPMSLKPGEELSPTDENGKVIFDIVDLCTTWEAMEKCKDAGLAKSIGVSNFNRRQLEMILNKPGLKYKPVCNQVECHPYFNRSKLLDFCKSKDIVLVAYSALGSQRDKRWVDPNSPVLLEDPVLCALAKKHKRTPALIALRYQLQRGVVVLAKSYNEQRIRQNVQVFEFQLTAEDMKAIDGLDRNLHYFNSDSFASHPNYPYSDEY
inactive: [1] 0.026 | [2] 0.073 | [3] -0.052 | [4] 0.017 | [5] -0.211 | [6] -0.026 | [7] 0.022 | [8] 0.056 | [9] 0.028 | [10] -0.003

ACIN1 (UniProt E7EQT4)
inactive: [1] -0.093 | [2] 0.095 | [3] 0.003 | [4] -0.038 | [5] 0.06 | [6] 0.022 | [7] -0.033 | [8] -0.039 | [9] -0.011 | [10] 0.051
